Test results reported in PubChem BioAssay (Tox21).
Inconclusive results are not listed. Calls of active or inactive are those of the source. Calls come from the whole dose curve.

assay: qHTS assay to identify small molecule antagonists of the estrogen receptor alpha (ER-alpha) signaling pathway using the BG1 cell line (AID 743080); details: BG1Luc4E2 ERE-luciferase antagonist mode, luminescence; series mostly up to 70.3 µM; activity change, negative = inhibition: at the top concentration;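 note: BG1 cells stimulated with 17beta-estradiol alongside compound; nearly all actives have a fitted effect of over 25% in size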
Source text: National Center for Advancing Translational Sciences [NCATS]
NIH Chemical Genomics Center [NCGC]
U.S. Environmental Protection Agency [EPA]
National Institutes of Environmental Health Sciences [NIEHS]
National Toxicology Program [NTP]
U.S. Food and Drug Administration [FDA]
Estrogen receptor (ER), a nuclear hormone receptor, plays an important role in development, metabolic homeostasis and reproduction. Endocrine disrupting chemicals (EDCs) and their interactions with steroid hormone receptors like ER causes disruption of normal endocrine function. Therefore, it is important to understand the effect of environmental chemicals on the ER signaling pathway. To identify ER antagonists, BG1-Luc-4E2 cell line (provided by Dr. Michael Denison from University of California) has been used to screen the Tox21 10K compound library. BG1Luc4E2 cell line endogenously expresses full-length ER-alpha and is stably transfected with a plasmid containing four estrogen responsive elements (ERE) upstream of a luciferase reporter gene.
Tox21 Assay Protocol Summary:
BG1-Luc-4E2 cells were cultured in phenol red free assay medium containing 10% charcoal stripped FBS for 5 days before the assay was performed. The cells were dispensed at 4,000 cells/4 uL of assay medium per well into white wall/solid-bottom 1536-well plates using a Multidrop Combi (ThermoFisher Scientific, Waltham, MA) dispenser. The assay plates were incubated at a 37C and 5% CO2 for 24 h, and then 23 nL of compounds dissolved in DMSO, positive controls or DMSO only was transferred to the assay plate using a Pintool station (Kalypsys, San Diego, CA), followed by addition of 1 uL of 17beta-estradiol in assay medium using a Flying Reagent Dispenser (Aurora Discovery, San Diego, CA). After the plates were incubated at 37 C and 5% CO2 for 21.5 h, 1 uL of CellTiter-Fluor reagent (Promega, Madison, WI) of measuring cytotoxicity was added using Flying Reagent Dispenser (FRD) to each well. The assay plates were incubated at 37 C and 5% CO2 for additional 30 min and the fluorescence intensity was quantified by a ViewLux plate reader (PerkinElmer, Shelton, CT). For measuring luciferase reporter gene activity, 4 uL of ONE-Glo reagent (Promega) was added to each plate using an FRD and luminescence was quantified by a ViewLux plate reader after 30 min incubation at room temperature.
% is set by controls: 0 for no effect and ±100 for the full control effect; potency is the fitted concentration of half-maximal effect.

Row | Compound | activity change, negative = inhibition | Potency
1 | CN(C)C(=O)Nc1ccccc1 | 0.846% (inactive) | 
2 | CC(=O)N[C@@H](CCC(N)=O)C(=O)O | -1.33% (inactive) | 
3 | CCN(CC)C(=O)c1ccc(O)c(OC)c1 |  | inactive
4 | CCCCCCOC(=O)c1ccccc1O | 0.0052% (inactive) | 
5 | CCCCCCCCCCCl | -4.91% [at 95 µM] (inactive) | 
6 | COC[C@H](c1ccc(C(F)(F)F)cc1)N1CCN(C2(C)CCN(C(=O)c3c(C)ncnc3C)CC2)C[C@H]1C | 2.2% (inactive) | 
7 | Cc1ccc(Nc2ccc(O)c3c2C(=O)c2ccccc2C3=O)cc1 | 1% (inactive) | 
8 | O=[N+]([O-])c1ccc(CCO)cc1 | 6.69% (inactive) | 
9 | CCO[Si](C)(OCC)OCC | 1.97% (inactive) | 
10 | CCCCNc1ccccc1 | -1.62% (inactive) | 
11 | C1CCCCCCCCCCC1 | 7.25% [at 32.5 µM] (inactive) | 
12 | O=[N+]([O-])c1ccc(Oc2ccc([N+](=O)[O-])cc2)cc1 | 9.74% [at 95 µM] (inactive) | 
13 | O=S(=O)(c1cccc2cnccc12)N1CCCNCC1 |  | 6.68 µM (active)
14 | CCCOc1ccccc1-c1nc2n[nH]nc2c(=O)[nH]1 | -8% (inactive) | 
15 | CC(C)N1C(=O)c2ccccc2C1=O | -8.49% (inactive) | 
16 | CC(=O)c1ccc(C)cc1 | 1.31% (inactive) | 
17 | CC(C)=CCC/C(C)=C/C(=O)O | 10.5% (inactive) | 
18 | O=C(O)Cc1cc(I)c(Oc2cc(I)c(O)c(I)c2)c(I)c1 | 6.5% (inactive) | 
19 | O=C(O)c1ccccc1-c1ccc(C(F)(F)F)cc1 | -4.81% (inactive) | 
20 | COC(=O)[C@H]1[C@H]2C[C@@H]3c4[nH]c5cc(OC)ccc5c4CCN3C[C@H]2C[C@@H](OC(=O)COc2ccc(OC)cc2)[C@@H]1OC | -9.16% (inactive) | 

Row | Compound | activity change, negative = inhibition | Potency
21 | C=C(C)C1CC=C(C)C(O)C1 (stereo not given) | -9.95% [at 95 µM] (inactive) | 
22 | CCOC(=O)Nc1ccc2c(c1)N(C(=O)CCN1CCOCC1)c1ccccc1S2 | 7.13% [at 32.5 µM] (inactive) | 
23 | CCN1CCCC(OC(=O)C(c2ccccc2)c2ccccc2)C1 (stereo not given) | 0% [at 32.5 µM] (inactive) | 
24 | Oc1cc(O)c2c(c1)O[C@H](c1ccc(O)c(O)c1)[C@H](O)C2 | -5.53% (inactive) | 
25 | COC(=O)c1ccc(C(=O)OC)c(C(=O)OC)c1 | 0.583% (inactive) | 
26 | CCn1cc(C(=O)O)c(=O)c2cc(F)c(N3CCN(C)CC3)cc21 | -14.5% (inactive) | 
27 | CCCCCCOC(=O)CC(CC(=O)OCCCCCC)(OC(=O)CCC)C(=O)OCCCCCC | -0.529% (inactive) | 
28 | CN1[C@@H]2CC[C@H]1CC(NC(=O)n1c(=O)[nH]c3ccccc31)C2 (stereo not given in full) | 11.3% (inactive) | 
29 | CC1(C)SC(C)(C)SC(C)(C)S1 | -3.12% (inactive) | 
30 | O=C1C(CCS(=O)c2ccccc2)C(=O)N(c2ccccc2)N1c1ccccc1 (stereo not given) | 15.5% [at 32.5 µM] (inactive) | 
31 | COc1cccc(Br)c1 | 3.66% (inactive) | 
32 | CC1=CC(C)C(C=O)C(C)C1 (stereo not given) | 0.718% (inactive) | 
33 | CC/C=C\C#N | -3.19% (inactive) | 
34 | NCCNC(=O)c1ccc(Cl)cn1 | 2.37% (inactive) | 
35 | c1ccc2cnncc2c1 | 4.21% (inactive) | 
36 | CC1CCN(CCCC(=O)c2ccc(F)cc2)CC1 | 7.74% (inactive) | 
37 | COCc1ccc(COC)cc1 | 0.0703% (inactive) | 
38 | CCCCCCCCCCCCCCCCCC(=O)OCCCCCCCCCCCCCC(C)C | -10.7% (inactive) | 
39 | C=C[Si](OC)(OC)OC | 0.384% (inactive) | 
40 | COC(=O)CCCCCCCCC(=O)OC | -0.358% [at 95 µM] (inactive) | 
